Compound activity: PubChem, National Center for Advancing Translational Sciences (NCATS)
In the library only some 19% were active in any assay of this set; here they are far more common.
DT40 TDP1 no CPT = qHTS for Inhibitors of human tyrosyl-DNA phosphodiesterase 1 (TDP1): qHTS in cells in absence of CPT. DT40 Tdp1-/- hTDP1 cells, no CPT, ATP luminescence, 48 h. Potency, µM (titrated, usually from 46.2 µM), actives largely listed as inhibitors. 15% of 420,000 active. AID 686978, 2013; also: nearly all actives have a fitted effect of over 55% in size
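Luminescent ATP content (CellTiter-Glo) served as the growth readout. Knockout chicken DT40 cells expressing human TDP1 were exposed to compounds without camptothecin for a minimum 48 hr at 37 °C.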
IL1B secr inh = inhibitors of inflammasome signaling (IL-1 beta secretion) | THP-1 LPS/ATP IL-1B secretion, AlphaLISA, 16 h; hits give low values | activity change, % at 57.5 µM | 4.7% of 360,000 active | AID 743279; in the data active = activity change below about -50%; inconclusive = mostly about -30% to -49%
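THP-1 cells pretreated 1 hr with compounds (up to 57.5 uM final), then stimulated with LPS (250 ng/mL final) plus ATP (1.25 mM final); secreted IL-1B measured by AlphaLISA after 16 hr, decreased signal indicating inhibition.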
TDP1 inh = blocks human tyrosyl-DNA phosphodiesterase 1; 0.28% of 350,000 active; Q9NUW8; Potency, µM (highest dose often 130 µM), most hits filed as inhibitors; recombinant TDP1, AlphaScreen DNA substrate cleavage; also: nearly all actives have a fitted effect of over 40% in size
Target sequence (Q9NUW8 whole entry, looked up): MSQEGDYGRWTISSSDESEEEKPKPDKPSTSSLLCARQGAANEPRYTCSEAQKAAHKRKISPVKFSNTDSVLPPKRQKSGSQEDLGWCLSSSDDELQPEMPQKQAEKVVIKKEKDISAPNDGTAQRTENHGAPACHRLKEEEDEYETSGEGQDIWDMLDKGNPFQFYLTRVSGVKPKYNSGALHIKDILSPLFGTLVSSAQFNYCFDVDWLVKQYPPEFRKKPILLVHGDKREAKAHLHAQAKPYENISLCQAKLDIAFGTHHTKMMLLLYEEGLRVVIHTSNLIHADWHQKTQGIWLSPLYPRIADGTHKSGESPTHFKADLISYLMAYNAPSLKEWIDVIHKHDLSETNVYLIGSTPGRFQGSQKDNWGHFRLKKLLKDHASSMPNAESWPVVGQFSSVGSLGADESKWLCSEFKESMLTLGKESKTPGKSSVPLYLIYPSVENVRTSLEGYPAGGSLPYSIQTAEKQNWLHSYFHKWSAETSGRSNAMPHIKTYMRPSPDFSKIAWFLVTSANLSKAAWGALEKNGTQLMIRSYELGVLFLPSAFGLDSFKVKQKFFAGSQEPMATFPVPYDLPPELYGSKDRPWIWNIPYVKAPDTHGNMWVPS
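Here, a 5' biotin and 3' phosphotyrosine-FITC DNA oligonucleotide reports Tdp1 activity: intact substrate bridges AlphaScreen beads, while cleavage leaves a 3' phosphate and drops signal. All incubations at room temperature.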
ELG1 repair inh = blocks ELG1-dependent DNA repair in HEK293T cells; HEK293T ELG1-luciferase reporter, luminescence, 16 h; DNA damage induced by 5-fluorouridine; Potency, µM (titrated, usually from 46.1 µM), usual class: inhibitors; 2.3% of 330,000 active; also: nearly all actives have a fitted effect of over 55% in size
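Overnight (16 hr) co-exposure of 2,000 cells/well to 5-fluorouridine and compound at 37 °C preceded detection. Luciferase was quantified via ONE-Glo luminescence; loss of signal denotes inhibition.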
DT40 TDP1 CPT = DT40-hTDP1 cell growth loss with CPT. chicken DT40 Tdp1-/-;hTDP1 cells + 20 nM CPT, ATP luminescence, 48 h. Potency, µM (highest dose often 46.2 µM), most hits filed as inhibitors. 12% of 420,000 active. AID 686979; also: nearly all actives have a fitted effect of over 55% in size
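Chicken DT40 Tdp1-/- cells stably complemented with human TDP1 were seeded at 400 cells/well in medium containing 20 nM camptothecin, exposed to pin-transferred compounds, and grown at 37 °C for at least 48 hr. Viability was read as ATP luminescence.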
Giardia killer = Giardia lamblia killing | Giardia lamblia trophozoite viability | 0.15% of 340,000 active | AID 540267 | activity change, % at 7.66 µM, hits read low; in the data active = activity change below about -80%; inconclusive = between about -30% and that limit;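 also: parasites exposed to compound for two days anaerobically before the ATP read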
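Giardia trophozoites, 100 cells per well, were exposed to compounds for 48 hrs at 37 deg C under anaerobic conditions; viability was then read as ATP content by bioluminescence after 15-30 min at room temperature.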
A number is an active result; 0 = inactive; ? = inconclusive; - = no result shown; [ ] = another dose, or the depositor's remark. Unless noted, calls follow the shape of the dose curve; as a rule, active = well fitted curve in the direction sought with a large enough effect; inconclusive = small, poorly fitted or top-dose-only effect, or another doubt; inactive = no such curve, though single readings can be large; an effect the other way counts as inactive or inconclusive.

SMILES	DT40 TDP1 no CPT	IL1B secr inh	TDP1 inh	ELG1 repair inh	DT40 TDP1 CPT	Giardia killer
Cc1ccc2[nH]c3c(c2c1)CCCC3NC(=O)CCl (centres undefined)	2.3µM	-100	-	18µM	6.5µM	0
CC(C)(c1ccccc1)c1ccc(OCCCNCCO)cc1	21µM	?	0	0	?	0
CC1CCC(N2CC(=O)N(C3CCCCC3)C(c3ccc(F)cc3)C2=O)CC1 (centres undefined)	0	-	0	-	0	-
Fc1ccccc1OCCn1c(=S)[nH]c2ccccc21	0	0	?	0	0	0
CCOc1ccc(N(C)S(=O)(=O)c2ccc3[nH]cc(C(=O)NCCCOC)c(=O)c3c2)cc1	21µM	0	-	0	23µM	0
O=C1c2ccccc2C(c2nnnn2-c2ccc3c(c2)OCCO3)N1Cc1cccnc1 (centres undefined)	?	0	-	-	0	-
CCCCn1nnnc1SCC(=O)c1ccccc1F	0	0	0	0	0	0
Cc1cc(C)n2nc(C(=O)N/N=C/c3c4ccccc4cc4ccccc34)nc2n1	20.6µM	0	-	?	23.1µM	0
CCn1c(=O)cc(SCC(=O)NCc2ccc(C)o2)c2ccccc21	13µM	0	0	0	15µM	0
O=C(Nc1ccc(-c2nnc3n2CCCCC3)cc1)c1cc2ccccc2o1	?	-199	0	?	?	0
C=CCOc1c(Br)cc(/C=N/NC(=O)Cc2ccc(C(F)(F)F)cc2[N+](=O)[O-])cc1OC	13µM	0	0	?	12µM	0
O=C(NCc1ccncc1)c1csc([C@@H]2O[C@H](CO)[C@@H](O)[C@H]2O)n1	2.3µM	0	-	-	2.1µM	-
O=C(Nc1ccc(Cl)c(Cl)c1)Nc1ccc(Br)cc1F	12µM	?	0	?	5.8µM	0
CCCn1c(=O)n(N)c2ccccc21	0	0	0	0	0	0
CCN(c1ccccc1)S(=O)(=O)c1ccc2[nH]cc(C(=O)NC3CCCCC3)c(=O)c2c1	15µM	-	0	-	?	-
CC(=O)Nc1ccc(S(=O)(=O)NCCCCNS(=O)(=O)c2ccc(NC(C)=O)cc2)cc1	0	0	-	0	0	0
CCCCCn1c(=O)[nH]c2cc(C(=O)NCc3ccc(C)cc3)ccc2c1=O	0	-	0	-	0	-
COc1ccc(CC(=O)Nc2ccc(-c3cn4cccc(C)c4n3)cc2)cc1OC	23µM	0	0	?	?	0
CCOc1ccc(N(Cc2ccc(OC)cc2)C(=O)c2ccco2)cc1	?	?	0	?	?	0
COC(=O)c1ccc(CNC(=O)C2CCC(=O)N(CCc3ccccn3)C2)cc1 (centres undefined)	0	0	-	-	0	-
COc1ccc(/C=C2\N=C(C)OC2=O)cc1OC(C)=O	0	0	-	0	?	0
Cc1ccc2nc(N(CCCN(C)C)C(=O)c3cc(-c4cccs4)nc4ccccc34)sc2c1	?	?	0	0	16µM	0
CCOc1nc(NC(=O)NS(=O)(=O)Oc2cccc(F)c2)nc(-c2ccccc2)n1	-	-	0	-	-	-
CC(C(=O)NCc1ccccc1)n1ccc2cc(S(=O)(=O)N3CCCC3)ccc21 (centres undefined)	18µM	-	0	-	?	-
CCc1cccc(CC)c1NC(=S)NC(C)c1ccccc1 (centres undefined)	23.1µM	0	0	0	0	0
CC1Cc2ccccc2N1C(=O)CSc1nnc(-c2ccccc2Cl)o1 (centres undefined)	?	-	0	-	25.9µM	-
O=C(CSc1nnc(-c2ccccc2F)o1)N1CCCC1	0	0	0	?	0	0
COc1cc2ccnc(Cc3cccc(OC)c3OC)c2cc1OC	13µM	0	0	0	?	0
COc1ccccc1Cn1nnc2c(=O)[nH]c(C3CCN(C(=O)c4ccc(C)cc4)CC3)nc21	0	0	0	23µM	0	0
